From PubChem BioAssay
LYPLA2 inh = blocks human lysophospholipase 2, a PME1 counter-screen | recombinant LYPLA2, FP-Rh probe fluorescence polarization | O95372 | 0.38% of 320,000 active | inhibition, % at 5.9 µM;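 active = inhibition above the screen-wide mean plus 3 SD, limit set per campaign, cut at about 26% in these data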
LYPLA1 counter = LYPLA1 (human) inhibition in PME1 counter-screen | O75608 | recombinant LYPLA1, FP-Rh probe fluorescence polarization | inhibition, % at 5.9 µM | 0.16% of 320,000 active;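 active = inhibition above the mean of all tested compounds plus 3 SD, set per campaign, cut at about 14% in these data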;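 note: inhibitors block serine hydrolase probe labeling of LYPLA1 so polarization falls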
Fam108B counter = counter-screen for RBBP9 inhibitors: inhibitors of mouse Fam108B. recombinant Fam108B, FP-Rh probe fluorescence polarization. inhibition, % at 9.51 µM. 0.33% of 300,000 active;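 active = inhibition above the screen mean inhibition plus 3 SD, computed separately per campaign, cut at about 18% in these data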;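 note: inhibitors lower polarization as less probe binds the enzyme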
PREPL inh = inhibits the human prolyl oligopeptidase-like enzyme; 0.68% of 320,000 active; recombinant PREPL, fluorescence polarization activity-based probe; AID 2751; inhibition, % at 5.96 µM; Q4J6C6
Target sequence (Q4J6C6 whole entry, looked up): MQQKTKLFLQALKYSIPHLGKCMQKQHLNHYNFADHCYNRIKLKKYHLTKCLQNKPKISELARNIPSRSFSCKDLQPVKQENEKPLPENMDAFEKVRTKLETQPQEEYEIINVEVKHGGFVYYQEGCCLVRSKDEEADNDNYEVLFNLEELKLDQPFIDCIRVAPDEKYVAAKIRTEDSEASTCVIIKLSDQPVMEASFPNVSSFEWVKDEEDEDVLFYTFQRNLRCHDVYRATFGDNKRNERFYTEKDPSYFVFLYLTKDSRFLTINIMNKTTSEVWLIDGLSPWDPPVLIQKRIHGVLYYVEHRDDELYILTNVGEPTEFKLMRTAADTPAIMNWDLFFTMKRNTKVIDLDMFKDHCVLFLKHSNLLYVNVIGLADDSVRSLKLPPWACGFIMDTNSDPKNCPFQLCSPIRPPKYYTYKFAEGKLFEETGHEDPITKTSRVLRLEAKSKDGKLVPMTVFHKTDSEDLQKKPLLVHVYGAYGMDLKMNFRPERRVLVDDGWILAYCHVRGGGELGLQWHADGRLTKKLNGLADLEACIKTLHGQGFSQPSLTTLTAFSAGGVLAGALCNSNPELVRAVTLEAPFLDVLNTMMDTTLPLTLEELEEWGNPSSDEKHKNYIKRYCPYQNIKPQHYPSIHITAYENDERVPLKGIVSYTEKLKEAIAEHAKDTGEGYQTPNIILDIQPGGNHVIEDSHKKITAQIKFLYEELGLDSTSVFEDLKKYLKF
GSTO1 counter = GSTO1 inhibition, counter-screen for RBBP9 inhibitors | P78417 | recombinant GSTO1, activity-based probe fluorescence polarization | inhibition, % at 5.96 µM | 1.1% of 300,000 active | AID 1974;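 active = inhibition above the campaign mean inhibition plus 3 SD, cut at about 35% in these data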
PME-1 primary = blocks human protein phosphatase methylesterase 1. recombinant PME-1, FP-Rh probe fluorescence polarization. inhibition, % at 5.9 µM. AID 2130. 0.53% of 320,000 active. Q9Y570;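 active = inhibition above the campaign mean of all compounds plus 3 SD, cut at about 26% in these data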;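 note: competitive labeling of PME-1 active site by serine hydrolase directed probe; inhibitors block probe labeling so polarization falls and inhibition rises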
PREPL confirm = human PREPL inhibition, confirmation; inhibition, % at 5.96 µM; 67% of 2,000 active; shares compounds with PREPL inh; recombinant PREPL, fluorescence polarization activity probe
A number is an active result. Rows were chosen to be rich in hits. Some 2% of all compounds tested hit in one or more screens of this group. Cut-off read from the data, not from the text of the source, unless noted: active = inhibition above about 43%; inactive = the rest.

CC(=O)Nc1cc(OC(=O)c2ccco2)cc(OC(=O)c2ccco2)c1 was read as LYPLA2 inh inactive, LYPLA1 counter inactive, Fam108B counter inactive, PREPL inh 50, GSTO1 counter inactive, PME-1 primary inactive and PREPL confirm inactive.
For Cn1c(NC(=O)C[n+]2cc(-c3ccc(Cl)c(Cl)c3)n3c2CCC3)cc(=O)n(C)c1=O the results were LYPLA2 inh inactive, LYPLA1 counter inactive, Fam108B counter inactive, PREPL inh 60.3, GSTO1 counter inactive, PME-1 primary inactive and PREPL confirm 51.1.
C#CCOCCOCCOCCNc1nc(N2CCN(C(=O)[C@H](Cc3ccc(O)cc3)n3cc([C@@H](N)C(C)CC)nn3)CC2)nc(N2CCN(C(=O)[C@H](Cc3cc4ccccc4[nH]3)n3cc([C@@H](N)CC(C)C)nn3)CC2)n1 (some centres undefined) was read as LYPLA2 inh inactive, LYPLA1 counter inactive, Fam108B counter inactive, PREPL inh 56, GSTO1 counter inactive, PME-1 primary inactive and PREPL confirm 48.
For COc1ccc(C(=O)C2CCN(C(=S)NCCc3ccc(OC)c(OC)c3)CC2)cc1 the results were LYPLA2 inh inactive, LYPLA1 counter inactive, Fam108B counter inactive, PREPL inh inactive, GSTO1 counter inactive and PME-1 primary inactive.
COc1cc(O)c(C(CC(=O)N2CCN(c3ccccc3)CC2)c2ccc(N(C)C)cc2)c(OC)c1 (centres undefined) was read as LYPLA2 inh inactive, LYPLA1 counter inactive, Fam108B counter inactive, PREPL inh 54, GSTO1 counter inactive, PME-1 primary inactive and PREPL confirm 48.
`CCN(CC)CCCN1C=C2C(=O)C(C)(OC(=O)CCC(=O)OC)C(=O)C(Br)=C2C=C1c1ccc(OC)cc1` (centres undefined) gave LYPLA2 inh inactive, LYPLA1 counter inactive, Fam108B counter inactive, PREPL inh 70, GSTO1 counter inactive, PME-1 primary inactive and PREPL confirm 60.
For COc1ccc(C(=O)NCCNc2nc3ccc(C)cc3cc2C#N)cc1OC the results were LYPLA2 inh inactive, LYPLA1 counter inactive, Fam108B counter inactive, PREPL inh inactive, GSTO1 counter inactive and PME-1 primary inactive.
O=C(c1cccnc1)N1N=C(c2cccs2)CC1c1ccc(F)cc1 (centres undefined) was read as LYPLA2 inh inactive, LYPLA1 counter inactive, Fam108B counter inactive, PREPL inh inactive, GSTO1 counter inactive and PME-1 primary inactive.
For CC(=O)N1CCN(c2ccc(NCc3cccc4ccccc34)cc2)CC1 the results were LYPLA2 inh inactive, LYPLA1 counter inactive, Fam108B counter inactive, PREPL inh 78, GSTO1 counter inactive, PME-1 primary inactive and PREPL confirm 62.
For CCCCn1c(CCc2ccccc2)nc2cc3[nH]c(=O)c(C(C)C)nc3cc21 the results were LYPLA2 inh inactive, LYPLA1 counter inactive, Fam108B counter inactive, PREPL inh 44, GSTO1 counter inactive, PME-1 primary inactive and PREPL confirm inactive.
`O=C(NCC1CCCO1)c1ccc(N2CCCCC2)c([N+](=O)[O-])c1` (centres undefined) gave LYPLA2 inh inactive, LYPLA1 counter inactive, Fam108B counter inactive, PREPL inh inactive, GSTO1 counter inactive and PME-1 primary inactive.
`COc1ccccc1-c1nnc(C2CCN(S(=O)(=O)c3cccc([N+](=O)[O-])c3)CC2)o1` gave LYPLA2 inh inactive, LYPLA1 counter inactive, Fam108B counter inactive, PREPL inh inactive, GSTO1 counter inactive and PME-1 primary inactive.
Screening O=C(NCCOc1ccccc1)c1ccc2c(c1)S(=O)(=O)c1cc(Cl)ccc1C2=O returned PREPL inh 43 and PREPL confirm inactive.
For CCOc1ccc(NS(=O)(=O)c2ccc(C)c(C(=O)NCCCn3ccnc3)c2)cc1 the results were LYPLA2 inh inactive, LYPLA1 counter inactive, Fam108B counter inactive, PREPL inh inactive, GSTO1 counter inactive and PME-1 primary inactive.
`O=C(CCn1c(=O)oc2cc(Cl)ccc21)Nc1ccc(N2CCOCC2)cc1` gave LYPLA2 inh inactive, LYPLA1 counter inactive, Fam108B counter inactive, PREPL inh 49.3, GSTO1 counter inactive, PME-1 primary inactive and PREPL confirm 49.0.
For CCOC(=O)c1c(C)n(CC(O)c2ccccc2)c2ccc(O)cc12 (centres undefined) the results were LYPLA2 inh inactive, LYPLA1 counter inactive, Fam108B counter inactive, PREPL inh 171, GSTO1 counter inactive, PME-1 primary inactive and PREPL confirm inactive.
Screening Cn1c(=O)c2c(ncn2CC(=O)N/N=C/C=C/c2ccccc2)n(C)c1=O returned LYPLA2 inh inactive, LYPLA1 counter inactive, Fam108B counter inactive, PREPL inh inactive, GSTO1 counter inactive and PME-1 primary inactive.
CC(/C=C/c1ccco1)=N/NC(=O)c1ccc(C)nc1 was read as LYPLA2 inh inactive, LYPLA1 counter inactive, Fam108B counter inactive, PREPL inh 60.2, GSTO1 counter inactive, PME-1 primary inactive and PREPL confirm inactive.
Screening CCC[C@@H](CN1CCC[C@H]1CN1C(N)=NC[C@H]1C(C)C)N1C[C@@H](Cc2ccccc2)N(CCCC2CCCC2)C1=N returned PREPL inh 57 and PREPL confirm 55.
Screening COc1ccc2nc3cc(Cl)ccc3c(Nc3cc(CN4CCCC4)c(O)c(CN4CCCC4)c3)c2n1 returned LYPLA2 inh inactive, LYPLA1 counter inactive, Fam108B counter inactive, PREPL inh 63.9, GSTO1 counter inactive, PME-1 primary inactive and PREPL confirm 53.8.
`C[C@@H]1C(=O)O[C@H](C)[C@H]1C[C@@H](O)[C@](C)(O)C1CC[C@@]2(O)C3=CC(=O)[C@@H]4C[C@@H](O)[C@@H](O)C[C@]4(C)C3CC[C@]12C` (some centres undefined) gave PREPL inh inactive.
`COc1ccc(OCC(=O)N/N=C2\CCCCc3ccccc32)cc1` gave LYPLA2 inh inactive, LYPLA1 counter inactive, Fam108B counter inactive, PREPL inh inactive, GSTO1 counter inactive and PME-1 primary inactive.
`CC(C)OC(=O)c1cc2c(ccn2C)n1CC(=O)N1CCC(Cc2ccccc2)CC1` gave LYPLA2 inh inactive, LYPLA1 counter inactive, Fam108B counter inactive, PREPL inh 44, GSTO1 counter inactive, PME-1 primary inactive and PREPL confirm inactive.
C/C(=N\NC(=O)c1cccc(N/N=C(\C)c2ccncc2)c1)c1ccncc1 was read as LYPLA2 inh inactive, LYPLA1 counter inactive, Fam108B counter inactive, PREPL inh 52, GSTO1 counter inactive, PME-1 primary inactive and PREPL confirm inactive.
Screening COc1cc(C2CC(=O)Oc3c(C(CCN4CCCC(C)C4)c4ccc(N(C)C)cc4)c(OC)cc(OC)c32)cc(OC)c1OC (centres undefined) returned LYPLA2 inh inactive, LYPLA1 counter inactive, Fam108B counter inactive, PREPL inh 46, GSTO1 counter inactive, PME-1 primary inactive and PREPL confirm 52.
O=S(=O)(NCc1ccco1)c1ccc(Cl)nc1 was read as LYPLA2 inh inactive, LYPLA1 counter inactive, Fam108B counter inactive, PREPL inh inactive, GSTO1 counter inactive and PME-1 primary inactive.
